We go through five molecules from PubChem BioAssay (NCATS).

The nature of experiment [1]: qHTS drug screen for cell cycle checkpoint inhibitors in PARPi-resistant BRCA-mutant ovarian cancer cell lines. (AID 1963452; calls by dose curve; further: potency means the concentration at half of the fitted maximal effect). The settings on record: PEO1/OlaR viability, CellTiter-Glo luminescence, 96 h; for Z-AUC: stronger effect = lower value. In short, it runs like this: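 PEO1, PEO4 and PEO1/OlaR ovarian cancer cells, 600 per well, exposed 96 h at 37C to a dilution series. Viability read by CellTiter-Glo luminescence, normalized to DMSO and empty wells; activity summarized as Z-AUC.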
For orientation: In qHTS, concentration-response curves come from the screen itself.

Experiment [2] in a line: qHTS assay to identify inhibitors of the type 1 interferon - major histocompatibility complex class I in skeletal muscle: Counter screen cell viability and HiBit confirmation (AID 1347412). Further: on the % scale 0 is the no-effect control and ±100 the full control effect; nearly all actives have a fitted effect of over 60% in size. As to conditions: iHSKM muscle cells + IFN-b, HiBiT or CellTiter-Glo, 24 h; Viability; at 45.9 µM (top of the series). The method, boiled down: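 Myoblasts (C25cl48, HLA-B HiBiT) seeded in medium without dexamethasone, IFN-b 4 ng/ml added except unstimulated columns; 1 hr later compounds pinned (12-pt 1:3, top 46 uM final). Incubated 24 hrs, lysed 10 min, luminescence measured.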

The nature of experiment [3]: Validation of Assay for Modulators of Lamin A Splicing (AID 1459; active means well fitted curve in the direction sought with a large enough effect in the signal ratio; the % refers to the signal ratio;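 further: cells exposed to compound for two days before reading; 0% is about no effect; ratio rise marks activators and ratio drop marks inhibitors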). The settings on record: Lamin A splicing dual RFP/GFP fluorescence reporter; series mostly up to 9.22 µM. The method, boiled down: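 Splicing correction is reported by an EGFP-containing lamin A minigene in stably transfected S3 HeLa cells, while DsRed2 controls for viability and nonspecific signal. Cells are exposed to compounds for 48 hrs before the GFP over RFP ratio is taken.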

Experiment [4] can be described thus: qHTS Assay for Lipid Storage Modulators (AID 1519; calls by dose curve; on activity change, negative = inhibition: on the % scale 0 is the no-effect control and ±100 the full control effect). The settings on record: Drosophila S3 cells, BODIPY lipid droplet/cell ratio, laser cytometry, cells loaded with oleic acid; for activity change, negative = inhibition: at 57.5 µM (top of the series). In short, it runs like this: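 Cells seeded at 5,000 per well were treated with compounds over a concentration series and loaded with oleic acid (400 uM, as added). Lipid droplet fluorescence (488 nm excitation, 500-530 nm channel) was read by laser-scanning cytometry and normalized to 20 uM Triacsin C.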

The target of experiment [5] is DNA repair nuclease/redox regulator APEX1 (Homo sapiens) (UniProt P27695). The experiment can be described thus: qHTS Validation Assay for Inhibitors of the Human Apurinic/apyrimidinic Endonuclease 1 (APE1) (AID 1705;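 further: TAMRA fluorescence gain over two minutes as APE1 cuts a quenched THF abasic duplex; on the % scale 0 is the no-effect control and ±100 the full control effect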). As to conditions: purified APE1 endonuclease activity, fluorescence, titration; series mostly up to 57.1 µM. In short, it runs like this:
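Endonuclease activity of human APE1 is followed as dequenching when the enzyme incises a tetrahydrofuran abasic site in a short duplex labelled 5'-TAMRA/3'-BHQ-2 (50 nM final), after 15 min enzyme–compound preincubation at room temperature.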

The nature of experiment [6]: Counterscreen for APE1 Inhibitors: Fluorescent Dye Displacement Validation Assay (AID 1707).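 Further: plate controls were ThO with dsDNA and no compound for no effect and ThO without dsDNA for full effect.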 As to conditions: fluorescent dye displacement from DNA; series mostly up to 57.1 µM. In short, it runs like this:
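Reaction mixture of 250 nM Thiazole Orange and 50 nM double-stranded abasic-site DNA was dispensed, compounds were pin-transferred, and fluorescence was read at endpoint (480 nm ex, 540 nm em). Reduced fluorescence indicated dye displacement by DNA binding.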

Experiment [7] can be described thus: qHTS for differential inhibitors of proliferation of Plasmodium falciparum line D10 (AID 1877).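 Further: parasites grown with compound for 72 h before DNA staining; plate controls were vehicle wells for no effect and reference inhibitor wells for full effect.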 As to conditions: series mostly up to 28.7 µM.
Experiment [8] concerns the target ATP-dependent DNA helicase Q1 (Homo sapiens) (UniProt P46063). The experiment can be described thus: qHTS Validation Assay for Inhibitors of RecQ-Like Dna Helicase 1 (RECQ1) (AID 2353).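 Further: plate controls were DMSO vehicle for no effect and enzyme-free control for full effect.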 As to conditions: recombinant RECQ1 helicase DNA unwinding assay; series mostly up to 25.6 µM. The method, boiled down:
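RECQ1T1 50 nM; forked duplex (20 bp + 30-nt ss tails) 200 nM, ATP 2 mM final; pH 8.0, 2 mM MgCl2, 2.5 ug/ml poly(dI-dC); 15 min compound preincubation; discontinuous kinetic read over 2 h at RT.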

A short description of experiment [9]: Validation screen for small molecules that induce DNA re-replication in MCF 10A normal breast cells (AID 463097). Further: 0% is about no effect; nearly all actives have a fitted effect of over 60% in size. The settings on record: MCF 10A cells, DNA re-replication phenotype imaging; series mostly up to 46.1 µM. The method, boiled down: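 DNA re-replication was detected as a rise in nuclei with elevated Hoechst fluorescence after a 48 hr compound exposure of MCF 10A cells at 37 C.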

The nature of experiment [10]: Quantitative high throughput screen for delayed death inhibitors of the malarial parasite plastid, 96 hour incubation (AID 488745).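 Further: luciferase-expressing P. falciparum in erythrocytes at 2% hematocrit and 0.1% parasitemia; on the % scale 0 is the no-effect control and ±100 the full control effect; nearly all actives have a fitted effect of over 70% in size.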 The settings on record: Plasmodium falciparum growth; series mostly up to 28.7 µM. The method, boiled down:
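Readout is firefly luciferase luminescence from an integrated reporter in P. falciparum; lower signal marks inhibited growth. Cultures at 2% hematocrit and 0.1% parasitemia were treated with compound across two generations (96 h, 37 C, 5% CO2).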

Experiment [11] in a line: Quantitative high throughput screen for delayed death inhibitors of the malarial parasite plastid, 48 hour incubation (AID 488752). Further: on the % scale 0 is the no-effect control and ±100 the full control effect; nearly all actives have a fitted effect of over 65% in size. As to conditions: Plasmodium falciparum growth; series mostly up to 28.7 µM. In short, it runs like this:
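First, compound was pinned into RPMI 1640 medium containing 0.5% Albumax. Next, reporter-parasite-infected erythrocytes were added to 2% hematocrit and 0.1% parasitemia. After 48 h at 37 C under 5% CO2, luciferase detection reagent was added and luminescence read.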

Experiment [12] addresses Transient receptor potential cation channel subfamily V member 1 (Homo sapiens) (UniProt Q8NER1). Nature of the experiment: HTS Assay for Compounds that Act as Enhancers of the Vanilloid Receptor 1 (AID 488979). Further: 0% is about no effect. The settings on record: TRPV1-expressing cells, enhancer of channel activity, stimulated with capsaicin at EC20; series mostly up to 41.7 µM. The method, boiled down:
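TRPV1-expressing cells loaded with Fluo-8 calcium dye; compounds added and calcium influx read kinetically for 3 min (agonist phase), then capsaicin at EC20 added and read 2 min more for enhancement. Fluorescence ex 480/em 520 nm.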

Experiment [13] deals with Thyrotropin receptor (Homo sapiens) (UniProt P16473). The experiment can be described thus: qHTS Assay for Antagonists of the Thyroid Stimulating Hormone Receptor (AID 488980). Further: 0% is about no effect. The settings on record: TSHR-expressing cells, cAMP antagonist read-out; series mostly up to 57.5 µM. The method, boiled down: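 Cells expressing human TSHR (HEK293) are dispensed in HBSS/HEPES containing 70 uM RO 20-1724, compound is added, then TSH at EC80 (4 nM final). Antibody in lysis buffer follows, 30 minutes at room temperature before HTRF detection.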

Experiment [14] has as its target Thyrotropin-releasing hormone receptor (Homo sapiens) (UniProt P34981). Nature of the experiment: qHTS for Small Molecule Agonists and Allosteric Enhancers of Human TRH Receptor: Validation Screen for Agonists (AID 493127;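 active means calcium activation more than 3 SD above the typical response in the agonist read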;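 further: intracellular calcium rise by fluo-8 fluorescence before TRH EC20 addition; 0% is about no effect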). The settings on record: TRH receptor agonist cell assay; at 2 µM; stronger effect = higher value. The method, boiled down: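 Compounds are added by online pintool to dye-loaded TRHR cells while fluorescence is recorded every second. A rise in calcium signal during the agonist read marks activation; a later 10 nM TRH addition (EC20) serves the separate enhancer mode.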

Experiment [15] addresses Galactokinase (Homo sapiens) (UniProt P51570). Nature of the experiment: qHTS Validation Assay for Inhibitors of Human Galactokinase (GALK) (AID 493189). Further: 0% is about no effect. As to conditions: purified human GALK enzyme activity, qHTS 7-point titration; series mostly up to 57.5 µM. The method, boiled down: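 Compounds were pin-transferred into ATP buffer, then GALK-galactose mix was added (final 5 nM enzyme, 100 uM galactose, 35 uM ATP). After 1 h at room temperature, remaining ATP was measured luminescently.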

Experiment [16] is described as follows: Validation screen for small molecules that induce DNA re-replication in SW480 colon adenocarcinoma cells (AID 504364). Further: 0% is about no effect. The settings on record: DNA re-replication phenotype (high-content imaging); series mostly up to 46.1 µM. In short, it runs like this:
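Image-based qHTS: compounds were incubated with SW480 cells for 48 hr, nuclei stained with Hoechst, and per-nucleus fluorescence intensity scanned to flag cells with excess DNA content.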

A short description of experiment [17]: qHTS for differential inhibitors of proliferation of Plasmodium falciparum line GB4 (AID 1816).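 Further: parasite growth measured after 72 h incubation; 0% = vehicle DMSO and -100% = reference inhibitor.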 As to conditions: Potency: Plasmodium falciparum GB4 proliferation inhibition; series mostly up to 28.7 µM.
The nature of experiment [18]: qHTS for differential inhibitors of proliferation of Plasmodium falciparum line HB3 (AID 1886).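 Further: parasites grown with compound for 72 h before SYBR Green readout; plate controls were vehicle for no effect and reference inhibitor for full effect.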 The settings on record: Potency: Plasmodium falciparum HB3 proliferation inhibition; series mostly up to 28.7 µM.
The nature of experiment [19]: qHTS for differential inhibitors of proliferation of Plasmodium falciparum line 3D7 (AID 1876).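 Further: parasite growth measured after three days of culture; 0% = vehicle wells and -100% = reference inhibitor wells.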 The settings on record: P. falciparum 3D7 proliferation inhibition; series mostly up to 28.7 µM.
For experiment [20], the target named is Glutathione peroxidase 1 (Homo sapiens) (UniProt P07203). Nature of the experiment: Primary qHTS Assay for Inhibitors of Recombinant Selenoprotein Glutathione Peroxidase 1 (GPX1) (AID 1845191). Further: on the % scale 0 is the no-effect control and ±100 the full control effect; nearly all actives have a fitted effect of over 65% in size. The settings on record: recombinant GPX1, GR-coupled NADPH fluorescence, 15 min; series mostly up to 48.8 µM. In short, it runs like this: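 GPX1 10 nM, GR 100 nM, GSH 1 mM, NADPH 0.5 mM, CHP 0.5 mM (final). 30-min cpd preincubation, RT. Ex340/Em450 read t=0, t=15 min.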

The mark [21] stands for this setting: measured here: PEO1 parental Z-AUC.
Where [22] appears, read: measured here: cell count channel max response.
Setting [23] is: measured here: lipid channel max response.

Several values for one entry are separate records, joined by “and”; a condition that tells them apart may be missing. Equal values may be shown once. Inconclusive results are not listed. Activity calls are given as the source filed them. Unless noted, the call rests on the fitted dose curve; in most records, active means well fitted curve in the direction sought with a large enough effect; inconclusive means small, poorly fitted or top-dose-only effect, or another doubt; inactive means no such curve, though single readings can be large; an effect the other way counts as inactive or inconclusive.

Chain of DNA repair nuclease/redox regulator APEX1 (Homo sapiens) (P27695 whole entry, looked up): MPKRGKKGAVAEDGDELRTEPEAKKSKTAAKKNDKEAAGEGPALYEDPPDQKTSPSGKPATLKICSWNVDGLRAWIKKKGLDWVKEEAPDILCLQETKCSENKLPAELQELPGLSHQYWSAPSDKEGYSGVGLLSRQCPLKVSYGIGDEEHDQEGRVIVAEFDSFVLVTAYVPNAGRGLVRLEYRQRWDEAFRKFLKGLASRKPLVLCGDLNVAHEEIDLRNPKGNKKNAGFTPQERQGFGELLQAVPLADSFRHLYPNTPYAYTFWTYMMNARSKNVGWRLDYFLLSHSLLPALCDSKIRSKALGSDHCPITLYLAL
Chain of Transient receptor potential cation channel subfamily V member 1 (Homo sapiens) (Q8NER1 whole entry, looked up): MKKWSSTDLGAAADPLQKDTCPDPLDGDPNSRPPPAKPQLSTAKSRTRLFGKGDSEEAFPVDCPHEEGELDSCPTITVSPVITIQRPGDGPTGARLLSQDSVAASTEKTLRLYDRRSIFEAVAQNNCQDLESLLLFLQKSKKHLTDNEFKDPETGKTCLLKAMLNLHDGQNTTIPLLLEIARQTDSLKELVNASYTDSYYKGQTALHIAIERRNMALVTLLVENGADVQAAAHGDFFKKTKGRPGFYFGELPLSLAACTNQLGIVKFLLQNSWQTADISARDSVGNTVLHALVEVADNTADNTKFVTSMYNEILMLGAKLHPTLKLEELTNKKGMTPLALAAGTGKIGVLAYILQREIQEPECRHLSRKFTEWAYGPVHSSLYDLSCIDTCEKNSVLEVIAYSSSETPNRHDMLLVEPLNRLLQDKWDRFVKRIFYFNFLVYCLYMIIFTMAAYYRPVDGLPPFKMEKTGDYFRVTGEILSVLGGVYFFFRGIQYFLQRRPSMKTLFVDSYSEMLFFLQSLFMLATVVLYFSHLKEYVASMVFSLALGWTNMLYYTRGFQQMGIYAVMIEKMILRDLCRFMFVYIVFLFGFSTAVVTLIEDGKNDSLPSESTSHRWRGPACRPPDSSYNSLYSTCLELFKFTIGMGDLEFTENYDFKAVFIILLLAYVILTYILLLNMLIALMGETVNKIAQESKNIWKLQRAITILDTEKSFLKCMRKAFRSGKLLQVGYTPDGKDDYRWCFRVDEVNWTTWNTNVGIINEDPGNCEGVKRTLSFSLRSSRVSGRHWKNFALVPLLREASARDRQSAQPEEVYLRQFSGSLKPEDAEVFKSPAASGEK
Chain of Galactokinase (Homo sapiens) (P51570 whole entry, looked up): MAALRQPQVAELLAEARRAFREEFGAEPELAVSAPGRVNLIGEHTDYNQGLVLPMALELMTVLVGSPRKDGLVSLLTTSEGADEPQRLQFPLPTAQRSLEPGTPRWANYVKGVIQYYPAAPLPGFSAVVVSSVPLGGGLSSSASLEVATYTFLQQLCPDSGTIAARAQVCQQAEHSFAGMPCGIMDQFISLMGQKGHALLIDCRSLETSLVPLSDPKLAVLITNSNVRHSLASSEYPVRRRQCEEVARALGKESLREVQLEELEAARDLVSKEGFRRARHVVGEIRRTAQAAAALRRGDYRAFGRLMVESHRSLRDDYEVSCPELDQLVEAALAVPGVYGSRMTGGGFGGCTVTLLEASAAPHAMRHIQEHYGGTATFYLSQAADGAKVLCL
Chain of Thyrotropin-releasing hormone receptor (Homo sapiens) (P34981 whole entry, looked up): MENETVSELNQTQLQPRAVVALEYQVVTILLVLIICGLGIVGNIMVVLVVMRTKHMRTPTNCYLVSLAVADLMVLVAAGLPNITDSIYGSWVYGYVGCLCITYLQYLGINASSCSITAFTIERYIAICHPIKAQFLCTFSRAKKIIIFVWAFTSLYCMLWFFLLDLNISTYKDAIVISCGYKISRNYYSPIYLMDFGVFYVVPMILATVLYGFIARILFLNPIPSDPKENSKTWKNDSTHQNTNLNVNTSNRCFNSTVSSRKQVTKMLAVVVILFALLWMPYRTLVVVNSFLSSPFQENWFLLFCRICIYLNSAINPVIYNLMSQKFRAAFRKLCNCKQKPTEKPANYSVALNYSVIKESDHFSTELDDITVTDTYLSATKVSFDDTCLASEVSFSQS
Chain of Thyrotropin receptor (Homo sapiens) (P16473 whole entry, looked up): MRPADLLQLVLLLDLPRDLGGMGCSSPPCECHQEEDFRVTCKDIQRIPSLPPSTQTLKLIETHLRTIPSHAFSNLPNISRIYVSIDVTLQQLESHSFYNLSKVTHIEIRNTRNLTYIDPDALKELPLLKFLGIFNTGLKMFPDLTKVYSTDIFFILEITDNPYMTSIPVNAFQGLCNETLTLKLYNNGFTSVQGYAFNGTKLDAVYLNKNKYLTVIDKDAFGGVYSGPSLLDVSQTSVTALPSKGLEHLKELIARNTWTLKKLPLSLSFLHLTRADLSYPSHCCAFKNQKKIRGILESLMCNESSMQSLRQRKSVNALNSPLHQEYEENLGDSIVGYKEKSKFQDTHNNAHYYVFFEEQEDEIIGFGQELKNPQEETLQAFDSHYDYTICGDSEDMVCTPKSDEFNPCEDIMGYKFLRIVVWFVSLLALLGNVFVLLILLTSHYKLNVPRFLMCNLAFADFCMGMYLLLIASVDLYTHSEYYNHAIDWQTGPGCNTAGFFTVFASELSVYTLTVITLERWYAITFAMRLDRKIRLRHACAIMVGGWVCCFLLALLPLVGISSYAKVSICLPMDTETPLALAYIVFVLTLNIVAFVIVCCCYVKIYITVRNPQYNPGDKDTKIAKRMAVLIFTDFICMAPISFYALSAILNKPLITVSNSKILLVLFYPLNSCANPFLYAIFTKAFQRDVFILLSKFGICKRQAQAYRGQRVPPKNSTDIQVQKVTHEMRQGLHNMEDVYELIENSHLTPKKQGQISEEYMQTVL
Chain of ATP-dependent DNA helicase Q1 (Homo sapiens) (P46063 whole entry, looked up): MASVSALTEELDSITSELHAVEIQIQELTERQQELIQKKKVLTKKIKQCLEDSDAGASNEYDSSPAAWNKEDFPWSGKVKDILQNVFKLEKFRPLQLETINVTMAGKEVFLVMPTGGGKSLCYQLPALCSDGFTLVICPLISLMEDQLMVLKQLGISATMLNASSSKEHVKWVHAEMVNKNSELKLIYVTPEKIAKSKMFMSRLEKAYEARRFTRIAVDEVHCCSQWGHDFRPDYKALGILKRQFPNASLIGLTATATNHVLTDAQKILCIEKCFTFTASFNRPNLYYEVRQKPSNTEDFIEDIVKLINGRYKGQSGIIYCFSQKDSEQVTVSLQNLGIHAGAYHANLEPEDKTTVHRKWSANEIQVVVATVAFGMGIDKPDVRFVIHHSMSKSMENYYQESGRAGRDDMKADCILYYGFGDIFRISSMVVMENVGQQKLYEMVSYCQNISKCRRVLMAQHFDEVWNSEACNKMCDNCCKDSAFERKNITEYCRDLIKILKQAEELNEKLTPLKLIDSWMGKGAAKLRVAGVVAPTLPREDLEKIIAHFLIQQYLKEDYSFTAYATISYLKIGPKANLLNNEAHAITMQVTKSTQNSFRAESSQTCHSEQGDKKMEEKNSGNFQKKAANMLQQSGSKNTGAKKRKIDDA
Chain of Glutathione peroxidase 1 (Homo sapiens) (P07203 whole entry, looked up): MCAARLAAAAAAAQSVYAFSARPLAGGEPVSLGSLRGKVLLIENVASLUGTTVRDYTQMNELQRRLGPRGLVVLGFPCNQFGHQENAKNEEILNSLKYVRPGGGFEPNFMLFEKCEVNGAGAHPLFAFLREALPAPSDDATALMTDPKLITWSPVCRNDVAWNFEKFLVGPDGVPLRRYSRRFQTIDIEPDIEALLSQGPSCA

Take `COc1nnc2ccc(N3CCC(c4ccc(OCCN5CCN(C)C(=O)[C@H]5C)cc4)CC3)nn12`: in [1], the Potency is 195 nM (active). Besides, the Z-AUC in experiment [1] (setting [21]) is -1.72; in experiment [1] (measured here: PEO4 Z-AUC), -1.83. For the same molecule, in experiment [2], the activity change, negative = inhibition is 14.1% (inactive).

`CC(=O)[C@@]1(O)CC[C@H]2C3CCC4=CC(=O)CC[C@]4(C)C3CC[C@@]21C` (stereo not given in full): the result in [3], in experiment [9], in experiment [12], in experiment [13], in [15] and in [16] was inactive. Besides, the activity change, negative = inhibition in [4] is 1.08% (inactive). Also, the max response in [4] (setting [22]) is -12.2%; in experiment [4] (setting [23]), -12.4%. Moreover, the Potency result in experiment [5], in experiment [6], in experiment [7], in experiment [8], in experiment [10] and in experiment [11] was “inactive” in each case. Also, the activation in experiment [14] is 1.5% (inactive).

As for `CC(=O)O[C@H]1C[C@@H]2CCC3C(CC[C@@]4(C)[C@H]3C[C@H]([N+]3(C)CCCCC3)[C@@H]4OC(C)=O)[C@@]2(C)C[C@@H]1[N+]1(C)CCCCC1` (stereo not given in full), the molecule was called inactive in experiment [3], in experiment [9], in [12], in experiment [13], in experiment [15] and in [16]. Further, the activity change, negative = inhibition in [4] is 0.655% (inactive). The results for the max response in experiment [4] (setting [22]) and in experiment [4] (setting [23]) were -31.8% and -31.3%, respectively. The Potency result in experiment [5], in [6], in experiment [17], in experiment [18], in experiment [8] and in [11] was “inactive” throughout. In experiment [14], the activation is 0.25% (inactive).

`C[C@]12CCC(=O)C=C1CC[C@@H]1C2[C@@H](O)C[C@@]2(C)[C@H]1CC[C@]2(O)C(=O)CO` (stereo not given in full): the molecule was classed as inactive in [3], in experiment [9], in [12], in experiment [13], in [15] and in experiment [16]. Moreover, the activity change, negative = inhibition in [4] is 0.0073% (inactive) and -1.01% (inactive). Also, the max response in [4] (setting [22]) was 2.28% and 8.51%; in [4] (setting [23]), 2.14% and 9.17%. Moreover, the Potency result in experiment [5], in [6], in experiment [17], in experiment [19], in experiment [7] and in [18] was “inactive” throughout. Moreover, the Potency result in experiment [8], in [10] and in experiment [11] was “inactive” in each case. In [14], the activation was 1% (inactive).

For `O=C1NC(=O)[C@@H](c2c[nH]c3ccccc23)[C@H]1c1cn2c3c(cccc13)CCC2`, in experiment [20], the Potency entry is “inactive”. The figures for the Z-AUC in experiment [1], in experiment [1] (setting [21]) and in [1] (measured here: PEO4 Z-AUC) were -1.13 (inactive), -0.673 and -0.711, respectively. In addition, the activity change, negative = inhibition in experiment [2] is -10.9% (inactive).
